Assay results from the supplement of paper PMC7866885, “A novel bicyclic 2,4-diaminopyrimidine inhibitor of Streptococcus suis dihydrofolate reductase” (PeerJ, 2021).
± gives the standard deviation.

Key:
Streptococcus suis HE06 = test: percent growth relative to DMSO control; higher = less growth inhibition; conditions: 10 µM; incubation time 18 h
Protocol: (§1)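 CLSI broth microdilution: 5x10^4 CFU of Streptococcus suis (strain P1/7 or HE06) incubated with 10 µM Pathogen Box compound in cation-adjusted Mueller Hinton broth, 37 °C, 5% CO2, 18 h. Growth read as OD600 and expressed as percent of the DMSO-treated control (100%); mean ± SD of three independent experiments.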

Streptococcus suis P1/7 = test: as above; conditions: 10 µM; incubation time 18 h
Protocol: as §1

`COc1ccc(OC)c(NCc2ccc3nc(N)nc(N)c3c2Cl)c1` gave a percent growth (Streptococcus suis HE06) of 4.05 ± 6.3% and a percent growth (Streptococcus suis P1/7) of 2.34 ± 1.3%.

For `CC(C)(C)OC(=O)N1CCN(c2nccc(-c3ccc(-c4ccc(Cl)cc4)s3)n2)CC1`, the percent growth (Streptococcus suis HE06) was 88.2 ± 12% and the percent growth (Streptococcus suis P1/7) was 129 ± 42%.

With `COC(=O)c1ccc(F)cc1NS(=O)(=O)c1cccc(-c2cnn(Cc3ccccc3)c2)c1` the percent growth (Streptococcus suis HE06) was 99.6 ± 8.2% and the percent growth (Streptococcus suis P1/7) was 127 ± 52%.

For `CC(C(=O)N1CCCC1)N1CCN(S(=O)(=O)c2ccc(C(C)(C)C)cc2)CC1` (configuration not stated), the percent growth (Streptococcus suis HE06) was 84.8 ± 24% and the percent growth (Streptococcus suis P1/7) was 63.4 ± 27%.

For `COc1cc(C2=NCCN2)ccc1-c1cn(-c2cccc(C3=NCCN3)c2)nn1`, the percent growth (Streptococcus suis HE06) was 82.9 ± 23% and the percent growth (Streptococcus suis P1/7) was 73 ± 4.1%.

For `O=C1[C@@H](Oc2ccccc2)[C@@H](c2ccc(Cl)cc2)N1CCn1cnc2c(NCc3ccccc3)ncnc21`, the percent growth (Streptococcus suis HE06) was 94.9 ± 4.6% and the percent growth (Streptococcus suis P1/7) was 112 ± 21%.

`CCOc1ccc(-c2nc(NC(=O)CS(=O)(=O)c3ccccc3)sc2C)cc1` showed a percent growth (Streptococcus suis HE06) of 76.9 ± 15% and a percent growth (Streptococcus suis P1/7) of 153 ± 100%.

Compound `CC[P](CC)(CC)=[Au][S][C@H]1O[C@@H](COC(C)=O)[C@H](OC(C)=O)[C@@H](OC(C)=O)[C@@H]1OC(C)=O` has a percent growth (Streptococcus suis HE06) of 4.65 ± 3% and a percent growth (Streptococcus suis P1/7) of 1.51 ± 1.8%.

`COc1cccn2c(C(=O)N3CCCCC3)c(C(F)(F)F)nc12` gave a percent growth (Streptococcus suis HE06) of 111 ± 22% and a percent growth (Streptococcus suis P1/7) of 87 ± 21%.

`Cc1cc(OCC(=O)NCc2ccccc2)c2cc(Br)ccc2n1` showed a percent growth (Streptococcus suis HE06) of 94.8 ± 9.9% and a percent growth (Streptococcus suis P1/7) of 176 ± 160%.

`COc1cccc(-c2cc3c(Nc4cccnc4)nccc3[nH]2)c1` showed a percent growth (Streptococcus suis HE06) of 226 ± 230% and a percent growth (Streptococcus suis P1/7) of 83.9 ± 23%.

`c1ccc(C[C@@H]2CN(c3nccc(Oc4ccc(-n5ccnc5)cc4)n3)CCN2)cc1` gave a percent growth (Streptococcus suis HE06) of 93.3 ± 12% and a percent growth (Streptococcus suis P1/7) of 90.5 ± 21%.

For `Cc1cc2ccccc2n1CC(=O)N1CC(C(=O)N2CCCCC2)Oc2ccccc21` (configuration not stated), the percent growth (Streptococcus suis HE06) was 71.6 ± 13% and the percent growth (Streptococcus suis P1/7) was 102 ± 19%.

Work on `CCCCc1ccc(C(=O)Nc2nccc3ccccc23)nc1` yielded a percent growth (Streptococcus suis HE06) of 32.4 ± 32% and a percent growth (Streptococcus suis P1/7) of 13.4 ± 21%.

`COc1ccc(-c2nc(-c3cccc(NC(=O)Cc4ccc(F)cc4)c3)no2)cc1OC` showed a percent growth (Streptococcus suis HE06) of 83 ± 3.5% and a percent growth (Streptococcus suis P1/7) of 102 ± 57%.

`O=C(Nc1ccnc(-c2cccnc2)n1)c1cc(C(F)(F)F)cc(C(F)(F)F)c1` was tested, and the percent growth (Streptococcus suis HE06) was 78.2 ± 14% and the percent growth (Streptococcus suis P1/7) was 123 ± 50%.

Compound `CC(C)n1nc(-c2cc3c(Cl)cccc3[nH]2)c2c(N)ncnc21` has a percent growth (Streptococcus suis HE06) of 112 ± 45% and a percent growth (Streptococcus suis P1/7) of 74.2 ± 5.9%.

Compound `CC(C(=O)Nc1ccc2oc(-c3ccncc3)nc2c1)c1ccccc1` (configuration not stated) has a percent growth (Streptococcus suis HE06) of 81.1 ± 11% and a percent growth (Streptococcus suis P1/7) of 95.8 ± 45%.

Compound `CC1=Nc2ccc(Cl)cc2C(O)(c2ccc(C)cc2)N1CCN1CCCCC1` (configuration not stated) has a percent growth (Streptococcus suis HE06) of 98.9 ± 32% and a percent growth (Streptococcus suis P1/7) of 91 ± 28%.

With `COc1cccc(NC(=O)c2c(NC(=O)c3cccnc3)sc3c2CCC3)c1` the percent growth (Streptococcus suis HE06) was 98.2 ± 24% and the percent growth (Streptococcus suis P1/7) was 86.6 ± 15%.

In the case of `c1ccc(Oc2ccc(-c3cc(C4CCOCC4)[nH]n3)cc2)cc1`, the percent growth (Streptococcus suis HE06) is reported as 59.7 ± 17% and the percent growth (Streptococcus suis P1/7) is reported as 49.6 ± 19%.

In the case of `NS(=O)(=O)c1cccc(-c2ccc3ncc(N4CCOCC4)nc3c2)c1`, the percent growth (Streptococcus suis HE06) is reported as 99.2 ± 34% and the percent growth (Streptococcus suis P1/7) is reported as 71.6 ± 6.4%.

`CC1CS(=O)(=O)CCN1/N=C/c1ccc([N+](=O)[O-])o1` (configuration not stated) was tested, and the percent growth (Streptococcus suis HE06) was 85.9 ± 6.6% and the percent growth (Streptococcus suis P1/7) was 85.1 ± 16%.

With `CC1(C)Cc2c(c(N3CCOCC3)nc3snc(Br)c23)CO1` the percent growth (Streptococcus suis HE06) was 94.1 ± 2% and the percent growth (Streptococcus suis P1/7) was 82.2 ± 20%.

In the case of `CC(c1cc(Cl)cc(Cl)c1)N(C)c1ncc2c(N)nc(N)nc2n1` (configuration not stated), the percent growth (Streptococcus suis HE06) is reported as 84.7 ± 21% and the percent growth (Streptococcus suis P1/7) is reported as 57.6 ± 42%.

With `Cc1[nH]c2cc(F)cc(F)c2c(=O)c1-c1ccc(Oc2ccc(OC(F)(F)F)cc2)cc1` the percent growth (Streptococcus suis HE06) was 96.3 ± 3.2% and the percent growth (Streptococcus suis P1/7) was 88.9 ± 18%.

`CN(C(=O)c1cc2c(-c3cncnc3)cccc2[nH]1)c1ccccc1` was tested, and the percent growth (Streptococcus suis HE06) was 102 ± 29% and the percent growth (Streptococcus suis P1/7) was 72.2 ± 27%.

With `Cn1ccnc1CNCCS(=O)(=O)c1cccc(Nc2ccc(-c3cccc(F)c3)cn2)c1` the percent growth (Streptococcus suis HE06) was 91.4 ± 14% and the percent growth (Streptococcus suis P1/7) was 35 ± 38%.

With `c1ccc(-c2cc(N3CCCCC3)c3ccccc3n2)nc1` the percent growth (Streptococcus suis HE06) was 0.646 ± 1.1% and the percent growth (Streptococcus suis P1/7) was 0.354 ± 0.61%.

`O=C(Nc1cccc(-c2ccc(NCCCN3CCCC3)nc2)c1)c1ccccc1` gave a percent growth (Streptococcus suis HE06) of 96.7 ± 23% and a percent growth (Streptococcus suis P1/7) of 72.5 ± 24%.

In the case of `CC(C)C(NC(=O)Cc1cccc2ccccc12)C(=O)Nc1cccc(C#N)c1` (configuration not stated), the percent growth (Streptococcus suis HE06) is reported as 84.6 ± 21% and the percent growth (Streptococcus suis P1/7) is reported as 158 ± 100%.

With `CCCn1c(CNc2ccccc2O)nc2ccccc21` the percent growth (Streptococcus suis HE06) was 62.6 ± 7.6% and the percent growth (Streptococcus suis P1/7) was 82.1 ± 38%.

`Nc1ncnc2[nH]nc(Cc3cccc4ccccc34)c12` gave a percent growth (Streptococcus suis HE06) of 104 ± 35% and a percent growth (Streptococcus suis P1/7) of 66.1 ± 20%.

`CC1CCCN(C(=O)C(C)Nc2cc(Cl)ccc2N2CCOCC2)C1` (configuration not stated) gave a percent growth (Streptococcus suis HE06) of 92 ± 11% and a percent growth (Streptococcus suis P1/7) of 94.4 ± 32%.

Compound `Cc1noc(C)c1C(=O)N1CCCC(c2[nH]c3c(C)cccc3c2-c2ccncc2)C1` (configuration not stated) has a percent growth (Streptococcus suis HE06) of 90.2 ± 6.2% and a percent growth (Streptococcus suis P1/7) of 90.5 ± 20%.

With `Cc1ccc2oc(-c3cc(NC(=O)Cc4ccccc4)ccc3Cl)nc2c1` the percent growth (Streptococcus suis HE06) was 93.1 ± 13% and the percent growth (Streptococcus suis P1/7) was 78.5 ± 4%.
